# Bioassay records (PubChem)
# This is a sample that favours compounds with a hit; in the whole collection about 2.8% have one here.
# PAFAH2 FP inh: inhibitors of human PAFAH2 | AID 492956 | actives 0.99% (n = 340,000) | inhibition, % at 3.39 µM | recombinant PAFAH2, FP-rhodamine activity probe, fluorescence polarization | Q99487;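 active means inhibition above the mean over all tested compounds plus 3 SD, cut at about 30% in these data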;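 further: inhibitors block probe labeling of enzyme so polarization drops; 0% = enzyme with DMSO and 100% = wells lacking PAFAH2 protein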
# pPAFAH FP inh: inhibitors of human plasma PAF acetylhydrolase (pPAFAH). recombinant pPAFAH, FP-rhodamine probe fluorescence polarization. inhibition, % at 3.39 µM. actives 1.5% (n = 330,000). AID 463082;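 active means inhibition above the mean inhibition across the screen plus 3 SD, cut at about 25% in these data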;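 further: inhibitors block binding of the rhodamine activity-based probe so polarization drops; 0% = enzyme with DMSO and 100% = wells lacking pPAFAH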
# PAFAH1B3 inh: blocks human PAF acetylhydrolase 1B catalytic subunit 3; Q15102; recombinant PAFAH1B3, FP-rhodamine probe, fluorescence polarization; inhibition, % at 3.39 µM; actives 0.28% (n = 340,000);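 active means inhibition above the screen-wide average of all tested compounds plus 3 SD, cut at about 25% in these data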;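 further: 0% = enzyme with DMSO only and 100% = wells lacking PAFAH1B3 protein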
# PME-1 inh: PME-1 (human) inhibition. actives 0.53% (n = 320,000). inhibition, % at 5.9 µM. AID 2130. Q9Y570. recombinant PME-1, FP-Rh probe fluorescence polarization;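 active means inhibition above the campaign mean of all compounds plus 3 SD, cut at about 26% in these data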;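 further: competitive labeling of PME-1 active site by serine hydrolase directed probe; 0% = PME-1 with DMSO and 100% = wells lacking PME-1 enzyme; inhibitors block probe labeling so polarization falls and inhibition rises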
# Target sequence (Q9Y570 whole entry, looked up): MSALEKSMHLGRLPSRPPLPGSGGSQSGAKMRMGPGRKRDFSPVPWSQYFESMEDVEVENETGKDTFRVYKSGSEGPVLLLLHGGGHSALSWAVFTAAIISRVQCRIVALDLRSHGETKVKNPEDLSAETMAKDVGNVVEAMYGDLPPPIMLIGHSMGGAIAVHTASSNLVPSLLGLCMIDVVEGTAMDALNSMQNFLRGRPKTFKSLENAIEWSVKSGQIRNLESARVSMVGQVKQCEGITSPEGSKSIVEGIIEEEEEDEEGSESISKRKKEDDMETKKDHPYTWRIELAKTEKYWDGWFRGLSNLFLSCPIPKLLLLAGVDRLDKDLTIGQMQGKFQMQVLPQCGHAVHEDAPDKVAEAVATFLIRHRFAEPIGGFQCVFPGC
# Fam108B counter: Fam108B inhibition, counter-screen for RBBP9 inhibitors; actives 0.33% (n = 300,000); AID 1947; inhibition, % at 9.51 µM; recombinant Fam108B, FP-Rh probe fluorescence polarization;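 active means inhibition above the screen mean inhibition plus 3 SD, computed separately per campaign, cut at about 18% in these data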;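 further: inhibitors lower polarization as less probe binds the enzyme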
# PAFAH1B2 FP inh: inhibitors of human PAFAH1B2 | AID 492953 | actives 1.2% (n = 340,000) | inhibition, % at 3.39 µM | P68402 | recombinant PAFAH1B2, FP-rhodamine activity probe, fluorescence polarization;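 active means inhibition above the mean of all tested compounds plus 3 SD, cut at about 24% in these data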;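 further: 0% = enzyme with DMSO and 100% = wells lacking PAFAH1B2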
# Target sequence (P68402 whole entry, looked up): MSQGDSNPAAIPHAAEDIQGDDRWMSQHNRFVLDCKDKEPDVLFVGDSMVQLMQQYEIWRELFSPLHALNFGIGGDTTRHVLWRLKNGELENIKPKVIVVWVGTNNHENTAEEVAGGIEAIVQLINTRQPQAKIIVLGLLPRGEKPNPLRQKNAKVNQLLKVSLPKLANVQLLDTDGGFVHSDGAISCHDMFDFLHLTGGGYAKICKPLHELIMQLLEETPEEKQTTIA
# Fam108b confirm: confirmation of mouse Fam108b serine hydrolase inhibitors; actives 44% (n = 930); AID 1978; shares compounds with Fam108B counter; inhibition, % at 9.51 µM; recombinant Fam108b, FP-Rh probe fluorescence polarization;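 active means inhibition above a limit from the primary screen, the mean over all compounds plus 3 SD, cut at about 19% in these data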;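 further: 0% = median of active Fam108b wells and 100% = catalytically dead S170A mutant; inhibitors free the probe so polarization falls as inhibition rises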
# Fam108b ABPP HTS: mouse ABHD17B inhibition | shares compounds with Fam108B counter | actives 44% (n = 260) | recombinant Fam108b, gel-based ABPP, fluorophosphonate probe | inhibition, % at 20 µM; in the data active means inhibition above about 40%
# * marks the source's active call; other numbers are inactive results; . = no result given.
SMILES,PAFAH2 FP inh,pPAFAH FP inh,PAFAH1B3 inh,PME-1 inh,Fam108B counter,PAFAH1B2 FP inh,Fam108b confirm,others
CCCCCn1c(=O)c(C(=O)c2ccccc2)nc2ccccc21,-1.5,0.3,5.2,1.2,2.5,2.2,.,
O=C(O)c1cc(N2CCCCC2)ccn1,3.0,.,9.4,.,.,-0.5,.,
CCOC(=O)c1c(C)[nH]c(C(=O)COc2ccc3ccc(=O)oc3c2)c1C,-7.1,2.4,0.8,.,.,-0.1,.,
O=C(NCCc1c[nH]c2ccccc12)OCCCCOC(=O)NCCc1c[nH]c2ccccc12,-1.0,21.6,2.6,9.5,23.1*,13.7,-2.5,
CCCC(=O)Nc1sc2c(c1C#N)CCCCC2,-3.1,0.4,1.5,3.9,69.7*,9.2,-6.1,
COc1ccc(Nc2nc(N)c(C(=O)c3ccc(F)cc3)s2)cc1,3.5,30.6*,7.7,10.8,49.6*,8.2,-3.9,
Cc1cccc(-c2nc(Nc3ccc(N4CCOCC4)cc3)c3ccccc3n2)c1,6.2,11.3,6.9,19.3,20.1*,0.2,1.5,
COc1ccc(-c2csc3nc(-c4ccccc4OC)oc(=O)c23)cc1,-6.2,-7.3,-16.4,-9.3,27.9*,-8.9,51.5*,Fam108b ABPP HTS=85.0*
CCC(C(=O)OCC(=O)Nc1c(C)nn(-c2ccccc2)c1C)c1ccccc1 (configuration not stated),0.6,11.5,-1.1,0.6,-4.9,3.5,.,
c1coc(C2Nc3cccc4cccc(c34)N2)c1,.,25.7*,.,8.1,22.1*,.,18.3*,
O=C(CSc1ccc(-c2ccco2)nn1)NCc1ccccc1Cl,2.0,8.1,-2.5,16.7,21.5*,3.3,5.6,
COc1cccc(N=C2NC(=O)/C(=C/c3cc([N+](=O)[O-])ccc3O)S2)c1,39.7*,24.5,39.0*,-6.9,18.7*,27.3*,14.5,
Cc1nc2ccccc2n2c(O)c(CC(=O)O)cc12,25.8,26.7*,12.9,22.3,18.3*,18.2,10.5,
COc1ccc(-n2c(NC(=O)c3ccco3)c(C#N)c3nc4ccccc4nc32)cc1,7.0,14.7,9.5,4.6,2.8,4.0,.,
Cc1ccc(C2Nc3cccc4cccc(c34)N2)s1,-8.2,11.1,23.4,11.6,29.1*,11.3,12.9,
COc1cccc(/C=N/NC(=O)c2cc3c(OC)ccc(OC)c3[nH]2)c1O,-5.6,23.7,39.5*,42.2*,27.4*,28.8*,13.9,
O=C1C(Nc2ccccc2)=C(NS(=O)(=O)c2ccccc2)C(=O)c2ccccc21,7.0,10.1,7.7,3.6,4.9,20.3,.,
Cc1ccc(S(=O)(=O)/N=C2/C=C(Sc3ncn[nH]3)C(=O)c3ccccc32)c(C)c1,.,5.7,.,35.7*,60.1*,.,33.6*,
O=[N+]([O-])c1ccc(N/N=C/c2c[nH]c3ccccc23)cc1,-4.6,16.9,9.7,11.3,2.2,7.3,.,
COCCCNC(=O)Cn1cc(/C=C(\C#N)C(=O)NC2CCCC2)c2ccccc21,-6.3,3.1,5.7,2.7,-1.6,2.7,.,
N#C/C(=N\Nc1ccc(S(=O)(=O)N2CCc3ccccc32)cc1)C(N)=S,24.2,24.4,13.6,11.7,21.5*,26.1*,27.0*,
O=C(N/N=C/c1ccc(OCc2ccc(F)cc2)cc1)c1ccccc1,-5.6,-0.3,8.8,1.8,2.0,0.0,.,
O=C(CSc1ccc(Cl)cc1)N/N=C/c1cccnc1,7.7,5.7,6.8,1.6,-0.7,15.7,.,
COc1ccc(C=NNC(=O)c2cc(O)c(O)c(O)c2)cc1COc1ccc(C(=O)OCC(C)C)cc1,.,.,.,.,.,.,.,Fam108b ABPP HTS=30.0
CCOC(=O)C1CCCN(c2cc(=O)n(Cc3ccc(F)cc3)c(=O)[nH]2)C1 (configuration not stated),7.1,1.9,8.4,-3.4,-1.2,-3.6,.,
SMILES,PAFAH2 FP inh,pPAFAH FP inh,PAFAH1B3 inh,PME-1 inh,Fam108B counter,PAFAH1B2 FP inh,Fam108b confirm,others
O=C(Nc1ccc(Cl)c(Cl)c1)Nc1ccccc1O,4.9,18.4,7.1,17.6,19.7*,-2.5,-7.0,
Nc1c(N2CCCC2)cc(Cl)c2nonc12,35.1*,14.9,65.7*,31.3*,54.3*,13.2,42.3*,Fam108b ABPP HTS=0.0
Cc1cc(Nc2ccc(Cl)cc2)nc(NCc2ccccc2)n1,-0.9,6.8,13.0,13.9,33.5*,1.9,32.1*,Fam108b ABPP HTS=45.0*
Cc1ccc(N=C2C(=O)Nc3ccccc32)cc1,0.0,8.5,9.3,-3.8,-3.5,2.7,.,
Cc1ccccc1[C@]1(C)ON(c2ccccc2C(F)(F)F)C1=O,.,1.4,.,0.1,.,.,.,
COc1cccc(NC(=O)CSc2nc3scc(C)c3c(=O)[nH]2)c1,2.5,6.6,2.9,-4.0,-2.4,3.9,.,
COc1ccccc1NC(=O)N1CCc2[nH]c3ccc(F)cc3c2C1,3.8,3.1,5.4,5.5,21.5*,3.0,-5.7,
O=C1CSC(c2cccc([N+](=O)[O-])c2)N1c1c(F)cccc1F (configuration not stated),-1.1,-3.6,-1.3,-5.1,-1.9,1.8,.,
Oc1ccc(C2Nc3cccc4cccc(c34)N2)c(O)c1,-5.2,1.6,36.3*,63.6*,66.7*,16.6,44.5*,Fam108b ABPP HTS=65.0*
CC1CC1C(=O)N(C)CC(=O)Nc1cccc(F)c1 (configuration not stated),-3.7,2.1,2.7,-4.3,0.3,2.8,.,
CC(C)C[C@H](N)c1nnc(SCc2ccc(Cl)cc2)o1,-2.9,0.9,-5.4,-2.4,2.6,22.1,.,
Cc1nn(-c2ccc(C(=O)N3CCN(S(=O)(=O)c4ccccc4C(F)(F)F)CC3)cc2)c(C)c1Cl,7.7,0.2,3.3,3.1,.,-1.3,.,
COc1cc(/C=C2/C(=O)c3cccc([N+](=O)[O-])c3C2=O)c(Br)cc1O,39.6*,32.0*,40.4*,31.7*,26.7*,16.5,40.1*,Fam108b ABPP HTS=45.0*
NS(=O)(=O)c1ccc(NC(=O)CSc2nc3ccccc3nc2N2CCOCC2)cc1,0.2,22.5,8.6,-3.6,0.4,0.9,.,
COc1cc2c(cc1OC)C(C1C(=O)CC(C)(C)CC1=O)N(C(=O)CCl)CC2 (configuration not stated),-5.5,-0.1,-2.7,-11.4,1.5,-6.1,.,
COC(=O)c1ccccc1NC(=O)c1ccnn1C,-6.5,5.9,0.3,2.5,2.1,-3.8,.,
O=C(Nc1ccc(N2CCCCC2)c(Cl)c1)c1ccc(N2CCOCC2)c([N+](=O)[O-])c1,6.8,4.7,-0.3,5.7,18.6*,1.6,8.1,
CC(=O)Nc1ccc(S(=O)(=O)N2CCN=C2SCc2ccc([N+](=O)[O-])cc2)cc1,4.7,8.3,-5.2,7.7,-0.4,1.4,.,
Fc1ccc(C2Nc3cccc4cccc(c34)N2)cc1,-3.7,-1.1,17.6,10.9,33.4*,0.5,10.6,
CC[C@@]12C(=O)N(c3cccc(Cl)c3)C(=O)N1[C@H](c1ccc(Br)cc1)[C@@H]1C(=O)N(C(C)(C)C)C(=O)[C@@H]12,-8.7,1.6,13.4,3.5,-3.6,3.5,.,
Cc1ccc(C)c(S(=O)(=O)Nc2cc(SCC(=O)O)c(O)c3ccccc23)c1,34.1*,12.4,51.0*,27.7*,28.7*,72.3*,-10.4,
Cc1cc(Br)c2[nH]c3c(c2c1)CCCC3=O,1.8,16.9,0.5,0.4,0.4,4.2,.,
